Read-out in assay [1]: Human Leukocyte Antigen - DR isotype (HLADR), HLA-DRA (gene 3122)
In words: BSK_BE3C_HLADR: BioMAP Diversity Plus: BE3C Assay for Human Leukocyte Antigen - DR isotype (HLADR) Biomarker Activity (AID 2283032). To be noted: primary human bronchial epithelial cells; actives raise or lower the signal. The gist of the method: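 Primary human bronchial epithelial cells (BE3C); 24 h chemical exposure; HLA-DR by ELISA; bidirectional curve fit vs DMSO baseline.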

Read-out in assay [2]: Vascular cell adhesion molecule 1 (VCAM1), VCAM1 (gene 7412)
Kind of assay: BSK_4H_VCAM1: BioMAP Diversity Plus: 4H Assay for Vascular cell adhesion molecule 1 (VCAM1) Biomarker Activity (AID 2283033).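 On outcome: cell-surface VCAM-1 protein measured by ELISA.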 To be noted: primary human endothelial cells (HUVEC); actives raise or lower the signal. An outline of the steps:
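HUVEC, 24 h post-dose; VCAM-1 by ELISA. Bidirectional curve fit vs DMSO baseline. Parallel SRB total-protein stain (0.1% SRB after 10% TCA fixation, 560 nm) for cytotoxicity.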

Read-out in assay [3]: Interferon-gamma inducible Protein 10 (IP10), CXCL10 (gene 3627)
In words: BSK_BE3C_IP10: BioMAP Diversity Plus: BE3C Assay for Interferon-gamma inducible Protein 10 (IP10) Biomarker Activity (AID 2283034). The conditions noted are these: primary human bronchial epithelial cells; actives raise or lower the signal. The gist of the method: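 ELISA readout of IP-10 in BE3C system: primary human bronchial epithelial cells, 24 h post-dosing; bidirectional curve fit vs DMSO baseline.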

Read-out in assay [4]: Monokine induced gamma interferon (MIG), CXCL9 (gene 4283)
Kind of assay: BSK_BE3C_MIG: BioMAP Diversity Plus: BE3C Assay for Monokine induced gamma interferon (MIG) Biomarker Activity (AID 2283035). To be noted: primary human bronchial epithelial cells; actives raise or lower the signal. The gist of the method: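 ELISA quantified MIG after 24 h exposure of primary bronchial epithelial cultures, analysed in both directions relative to DMSO. Cytotoxicity tracked in parallel cultures by sulforhodamine B staining.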

Read-out in assay [5]: Transforming growth factor beta 1 (TGFb1), TGFB1 (gene 7040)
Kind of assay: BSK_BE3C_TGFb1: BioMAP Diversity Plus: BE3C Assay for Transforming growth factor beta 1 (TGFb1) Biomarker Activity (AID 2283036;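 further: TGF-b1 protein level measured by ELISA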). To be noted: primary human bronchial epithelial cells; actives raise or lower the signal. An outline of the steps: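 Read-out: ELISA for TGF-b1 in primary human bronchial epithelial cultures, 24 h post-dose. Bidirectional curve fitting vs DMSO control; gain or loss of signal both scored.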

Read-out in assay [6]: Plasminogen activator inhibitor-1 (PAI1), SERPINE1 (gene 5054)
Kind of assay: BSK_BE3C_PAI1: BioMAP Diversity Plus: BE3C Assay for Plasminogen activator inhibitor-1 (PAI1) Biomarker Activity (AID 2283037). The conditions noted are these: primary human bronchial epithelial cells; actives raise or lower the signal. The gist of the method:
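ELISA read-out of PAI-1 from human bronchial epithelial primary cells, 24 h post-dosing; bidirectional curve fit vs DMSO baseline, gain or loss of signal scored.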

Read-out in assay [7]: urokinase plasminogen activator (uPA), PLAU (gene 5328)
In words: BSK_BE3C_uPA: BioMAP Diversity Plus: BE3C Assay for urokinase plasminogen activator (uPA) Biomarker Activity (AID 2283038).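 Further: uPA protein level quantified by ELISA in cell cultures; uPA read one day after compound addition.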 The conditions noted are these: primary human bronchial epithelial cells; actives raise or lower the signal. The gist of the method: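 ELISA read-out of uPA in human lung primary bronchial epithelial cultures, 24 h post-dosing. Gain or loss of signal fitted bidirectionally relative to DMSO baseline; cytotoxicity checked in parallel cultures via SRB total protein stain.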

Read-out in assay [8]: Urokinase-type plasminogen activator receptor (uPAR), PLAUR (gene 5329)
Kind of assay: BSK_BE3C_uPAR: BioMAP Diversity Plus: BE3C Assay for Urokinase-type plasminogen activator receptor (uPAR) Biomarker Activity (AID 2283039).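 Further: uPAR protein level measured by ELISA on the cells; cells exposed to compound for one day before measurement.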 To be noted: primary human bronchial epithelial cells; actives raise or lower the signal. The gist of the method: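 ELISA readout of uPAR on human lung primary bronchial epithelial cells, 24 h post-dosing. Bidirectional curve fit relative to DMSO vehicle baseline; gain or loss of signal both scored.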

Read-out in assay [9]: Interleukin-6 (IL6), IL6 (gene 3569)
Kind of assay: BSK_CASM3C_IL6: BioMAP Diversity Plus: CASM3C Assay for Interleukin-6 (IL6) Biomarker Activity for (AID 2283040). The conditions noted are these: primary human coronary artery smooth muscle cells; actives raise or lower the signal.

Read-out in assay [10]: Tissue plasminogen activator (tPA), PLAT (gene 5327)
Kind of assay: BSK_BE3C_tPA: BioMAP Diversity Plus: BE3C Assay for Tissue plasminogen activator (tPA) Biomarker Activity (AID 2283041).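 Further: tPA level quantified by ELISA one day after compound addition.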 To be noted: primary human bronchial epithelial cells; actives raise or lower the signal. The gist of the method:
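ELISA read-out of tPA on human primary bronchial epithelial cells, 24 h post-dosing; bidirectional fit vs DMSO negative control/baseline.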

Read-out in assay [11]: Interleukin-8 (IL8), CXCL8 (gene 3576)
Kind of assay: BSK_CASM3C_IL8: BioMAP Diversity Plus: CASM3C Assay for Interleukin-8 (IL8) Biomarker Activity (AID 2283042).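 Further: IL-8 protein level quantified by ELISA.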 The conditions noted are these: primary human coronary artery smooth muscle cells; actives raise or lower the signal.

Read-out in assay [12]: Macrophage colony-stimulating factor (MCSF), CSF1 (gene 1435)
In words: BSK_CASM3C_MCSF: BioMAP Diversity Plus: CASM3C Assay for Macrophage colony-stimulating factor (MCSF) Biomarker Activity (AID 2283044).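 Further: M-CSF protein amount quantified by ELISA after 24 h exposure.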 To be noted: primary human coronary artery smooth muscle cells; actives raise or lower the signal.

Read-out in assay [13]: Low-density lipoprotein receptor (LDLR), LDLR (gene 3949)
In words: BSK_CASM3C_LDLR: BioMAP Diversity Plus: CASM3C Assay for Low-density lipoprotein receptor (LDLR) Biomarker Activity (AID 2283045).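 Further: LDLR protein level on the cell surface quantified by ELISA.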 The conditions noted are these: primary human coronary artery smooth muscle cells; actives raise or lower the signal.

Read-out in assay [14]: Monocyte Chemoattractant Protein-1 (MCP1), CCL2 (gene 6347)
Kind of assay: BSK_CASM3C_MCP1: BioMAP Diversity Plus: CASM3C Assay for Monocyte Chemoattractant Protein-1 (MCP1) Biomarker Activity (AID 2283046).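 Further: MCP-1 level quantified by ELISA 24 h after dosing.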 The conditions noted are these: primary human coronary artery smooth muscle cells; actives raise or lower the signal.

A short description of assay [15]: BSK_CASM3C_Proliferation: Cell Proliferation Assessment in the BioMAP Diversity Plus: CASM3C Assay (AID 2283047).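 Further: sulforhodamine B total protein stain as relative cell number at 560 nm; sub-confluent cells exposed 48 h before staining; fitted both ways against DMSO so gain or loss of cell number.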 The conditions noted are these: primary human coronary artery smooth muscle cells.
Read-out in assay [16]: Monokine induced gamma interferon (MIG), CXCL9 (gene 4283)
In words: BSK_CASM3C_MIG: BioMAP Diversity Plus: CASM3C Assay for Monokine induced gamma interferon (MIG) Biomarker Activity (AID 2283048).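 Further: MIG protein level measured by ELISA.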 The conditions noted are these: primary human coronary artery smooth muscle cells; actives raise or lower the signal.

Read-out in assay [17]: serum amyloid A (SAA), SAA1 (gene 6288)
In words: BSK_CASM3C_SAA: BioMAP Diversity Plus: CASM3C Assay for serum amyloid A (SAA) Biomarker Activity (AID 2283049).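 Further: SAA protein level quantified by ELISA.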 To be noted: primary human coronary artery smooth muscle cells; actives raise or lower the signal.

Assay [18] in a line: BSK_CASM3C_SRB: Viability Assessment in the BioMAP Diversity Plus: CASM3C Assay (AID 2283050).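 Further: total protein by SRB staining as cytotoxicity measure in parallel cultures; cells exposed to compound for 24 h.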 To be noted: primary human coronary artery smooth muscle cells.
Read-out in assay [19]: Vascular endothelial growth factor receptor 2 (Homo sapiens) (UniProt P35968)
In words: BSK_4H_VEGFRII: BioMAP Diversity Plus: 4H Assay for Vascular endothelial growth factor receptor 2 (VEGFR2) Biomarker Activity (AID 2283031). The conditions noted are these: primary human endothelial cells (HUVEC); actives raise or lower the signal. An outline of the steps:
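HUVEC (human primary), 4H system; 24 h post-dose; VEGFRII by ELISA; bidirectional curve fit vs DMSO baseline; gain or loss of signal scored.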

Read-out in assay [20]: Human Leukocyte Antigen - DR isotype (HLADR), HLA-DRA (gene 3122)
Kind of assay: BSK_CASM3C_HLADR: BioMAP Diversity Plus: CASM3C Assay for Human Leukocyte Antigen - DR isotype (HLADR) Biomarker Activity (AID 2283043).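 Further: cell-surface HLA-DR protein level quantified by ELISA.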 The conditions noted are these: primary human coronary artery smooth muscle cells; actives raise or lower the signal.

Activity calls are given as the source filed them. How the source made its calls: active means hit-call score of the fitted dose curve at least 0.9, where 1 is the maximum; inactive means score below 0.9.

With `O=c1c(O)c(-c2ccc(O)c(O)c2)oc2cc(O)cc(O)c12`, the AC50 in assay [1] is 20 µM (active); in assay [2], 26.9 µM (active); in assay [9] it was 8.19 µM (active); in assay [11], 11.6 µM (active); in [12] it was 6.34 µM (active); in assay [13] it was 4.11 µM (active). Also, the AC50 is 9.09 µM (active) in [14], 9.64 µM (active) in [15], 20 µM (active) in assay [16] and 14.2 µM (active) in assay [18]. Further, the result in assay [3], in assay [4], in [5], in assay [6], in assay [7] and in assay [8] was inactive. In addition, the result in [10] and in [17] was inactive.
For `C=CCc1ccc(O)c(OC)c1`, the outcome in assay [19], in assay [1], in assay [2], in assay [3], in [4] and in assay [6] was inactive. The outcome in [7], in assay [8], in assay [9], in assay [10], in [11] and in [20] was inactive. Also, the result in assay [12], in [13], in assay [14], in assay [15], in assay [16] and in [17] was inactive. In addition, the outcome in [18] was inactive.
Consider `CC(=O)OC/C=C(\C)CCC=C(C)C`, for which the result in assay [19], in [1], in assay [2], in assay [3], in assay [4] and in assay [6] was inactive. Moreover, the outcome in assay [7], in assay [8], in [9], in assay [10], in assay [11] and in assay [20] was inactive. In addition, the outcome in assay [12], in assay [13], in assay [14], in assay [15], in assay [16] and in assay [17] was inactive. Besides, in [18], the result was inactive.
On to `CNCc1cc(F)ccc1Oc1ccc(Cl)c(Cl)c1`, for which the result in assay [19], in assay [2], in assay [3], in assay [4], in assay [6] and in [7] was inactive. For the same compound, the result in assay [8], in [9], in assay [10], in [11], in assay [20] and in [12] was inactive. Further, the result in assay [14], in assay [16], in assay [17] and in assay [18] was inactive. Further, the figures for the AC50 in assay [1], in assay [13] and in [15] were 27.9 µM (active), 13.8 µM (active) and 22 µM (active), respectively.
Take `COc1cc(S(=O)(=O)O)c(C)cc1N=Nc1c(O)ccc2cc(S(=O)(=O)O)ccc12`: the result in assay [19], in [1], in [2], in assay [3], in assay [4] and in [6] was inactive. Moreover, the outcome in assay [7], in assay [8], in assay [9], in assay [10], in [11] and in assay [20] was inactive. For the same compound, the result in [12], in assay [13], in assay [14], in [15], in assay [16] and in assay [17] was inactive. Also, the result in assay [18] was inactive.
`Cc1c(C(=O)O)c(O)cc2c1C(=O)c1c(O)c([C@@H]3O[C@H](CO)[C@@H](O)[C@H](O)[C@H]3O)c(O)c(O)c1C2=O`: the result in [19], in [1], in assay [2], in [3], in assay [4] and in assay [6] was inactive. Besides, the result in [7], in assay [8], in assay [9], in assay [10], in [11] and in assay [20] was inactive. Moreover, the result in assay [12], in assay [13], in assay [14], in [15], in assay [16] and in [17] was inactive. The result in assay [18] was inactive.
On to `CCCCOC(=O)CCCCCCCCC(=O)OCCCC`, for which the result in assay [19], in assay [1], in assay [2], in assay [3], in [4] and in assay [6] was inactive. Moreover, the result in assay [7], in [8], in [9], in [10], in assay [11] and in [20] was inactive. The result in [12], in assay [13], in assay [14], in [15], in assay [16] and in assay [17] was inactive. In assay [18], the result was inactive.
For `Cc1cccc(Nc2cc(Cl)nc(SCC(=O)O)n2)c1C`, the outcome in assay [19], in [1], in assay [2], in assay [3], in assay [4] and in [6] was inactive. For the same compound, the outcome in assay [7], in assay [8], in assay [9], in assay [10], in assay [11] and in assay [20] was inactive. In addition, the result in assay [12], in assay [13], in [14], in [15], in assay [16] and in assay [17] was inactive. In assay [18], the result was inactive.
On to `Cc1ccc2ncccc2c1`, for which the outcome in [19], in [1], in assay [2], in assay [3], in [4] and in assay [6] was inactive. Besides, the outcome in [7], in assay [8], in [9], in assay [10], in assay [11] and in [20] was inactive. In addition, the outcome in assay [12], in assay [13], in [14], in assay [15], in assay [16] and in assay [17] was inactive. Also, the outcome in assay [18] was inactive.

As usually defined, the AC50 is the concentration giving half of the maximal activity seen.
